The results in this text go back to PubChem BioAssay (EPA / NIEHS).

As a reminder, the AC50 is the midpoint of the concentration-response curve, whichever way the signal moves.

Active and inactive are the calls of the source. Rule for the calls: active = hit-call score of the fitted dose curve at least 0.9, where 1 is the maximum; inactive = score below 0.9.

Read-out in experiment [1]: Vascular cell adhesion molecule 1 (VCAM1), VCAM1 (gene 7412)
Kind of experiment: BSK_4H_VCAM1: BioMAP Diversity Plus: 4H Assay for Vascular cell adhesion molecule 1 (VCAM1) Biomarker Activity (AID 2283033).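 For outcome: cell-surface VCAM-1 protein measured by ELISA.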 The settings on record: primary human endothelial cells (HUVEC); actives raise or lower the signal. An outline of the steps:
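VCAM-1 ELISA read 24 h after chemical dosing of HUVEC in the BioMAP 4H system, with gain or loss of signal fitted relative to DMSO. Parallel SRB staining (560 nm) checked overt cytotoxicity.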

Read-out in experiment [2]: Interferon-gamma inducible Protein 10 (IP10), CXCL10 (gene 3627)
Kind of experiment: BSK_BE3C_IP10: BioMAP Diversity Plus: BE3C Assay for Interferon-gamma inducible Protein 10 (IP10) Biomarker Activity (AID 2283034). The settings on record: primary human bronchial epithelial cells; actives raise or lower the signal. The gist of the method:
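IP-10 quantified by ELISA in human primary bronchial epithelial cell cultures at 24 hours post-dosing. Gain or loss of signal fitted relative to DMSO; parallel SRB staining assessed overt cytotoxicity.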

Read-out in experiment [3]: Monokine induced gamma interferon (MIG), CXCL9 (gene 4283)
Kind of experiment: BSK_BE3C_MIG: BioMAP Diversity Plus: BE3C Assay for Monokine induced gamma interferon (MIG) Biomarker Activity (AID 2283035). The settings on record: primary human bronchial epithelial cells; actives raise or lower the signal. The gist of the method: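 Dose cells (human primary bronchial epithelial), incubate 24 h, quantify MIG by ELISA, then fit concentration–response in both directions relative to DMSO control.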

Read-out in experiment [4]: Transforming growth factor beta 1 (TGFb1), TGFB1 (gene 7040)
Kind of experiment: BSK_BE3C_TGFb1: BioMAP Diversity Plus: BE3C Assay for Transforming growth factor beta 1 (TGFb1) Biomarker Activity (AID 2283036;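 for outcome: TGF-b1 protein level measured by ELISA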). The settings on record: primary human bronchial epithelial cells; actives raise or lower the signal. An outline of the steps: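 ELISA readout of TGF-b1 from human lung bronchial epithelial primary cells, taken 24 h post-treatment. Gain or loss of signal fitted relative to DMSO baseline, with parallel SRB staining for overt cytotoxicity.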

Read-out in experiment [5]: Plasminogen activator inhibitor-1 (PAI1), SERPINE1 (gene 5054)
Kind of experiment: BSK_BE3C_PAI1: BioMAP Diversity Plus: BE3C Assay for Plasminogen activator inhibitor-1 (PAI1) Biomarker Activity (AID 2283037). The settings on record: primary human bronchial epithelial cells; actives raise or lower the signal. The gist of the method: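 PAI-1 was measured by ELISA in human primary bronchial epithelial cultures 24 h after chemical dosing, with cytotoxicity checked by SRB total-protein staining in parallel cultures. Activity was fitted in both directions relative to DMSO.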

Read-out in experiment [6]: urokinase plasminogen activator (uPA), PLAU (gene 5328)
Kind of experiment: BSK_BE3C_uPA: BioMAP Diversity Plus: BE3C Assay for urokinase plasminogen activator (uPA) Biomarker Activity (AID 2283038).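 For outcome: uPA protein level quantified by ELISA in cell cultures; uPA read one day after compound addition.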 The settings on record: primary human bronchial epithelial cells; actives raise or lower the signal. The gist of the method:
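Using confluent primary human lung bronchial epithelial cultures, we dosed chemicals, waited 24 h, then ran a uPA ELISA, fitting bidirectionally against DMSO.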

Read-out in experiment [7]: Urokinase-type plasminogen activator receptor (uPAR), PLAUR (gene 5329)
Briefly: BSK_BE3C_uPAR: BioMAP Diversity Plus: BE3C Assay for Urokinase-type plasminogen activator receptor (uPAR) Biomarker Activity (AID 2283039).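 For outcome: cells exposed to compound for one day before measurement.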 The settings on record: primary human bronchial epithelial cells; actives raise or lower the signal. An outline of the steps:
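uPAR levels were measured by ELISA after 24 h compound treatment of primary human bronchial epithelial cells, fitted in both directions relative to DMSO. Parallel SRB staining served as the cytotoxicity read-out.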

Read-out in experiment [8]: Interleukin-6 (IL6), IL6 (gene 3569)
Kind of experiment: BSK_CASM3C_IL6: BioMAP Diversity Plus: CASM3C Assay for Interleukin-6 (IL6) Biomarker Activity for (AID 2283040). The settings on record: primary human coronary artery smooth muscle cells; actives raise or lower the signal.

Read-out in experiment [9]: Tissue plasminogen activator (tPA), PLAT (gene 5327)
Briefly: BSK_BE3C_tPA: BioMAP Diversity Plus: BE3C Assay for Tissue plasminogen activator (tPA) Biomarker Activity (AID 2283041).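 For outcome: tPA level quantified by ELISA one day after compound addition.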 The settings on record: primary human bronchial epithelial cells; actives raise or lower the signal. The gist of the method:
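tPA measured by ELISA 24 h after dosing human primary bronchial epithelial cells (BE3C system). Changes in either direction were fitted against DMSO. Parallel cultures were stained with SRB to flag overt cytotoxicity.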

Read-out in experiment [10]: Interleukin-8 (IL8), CXCL8 (gene 3576)
Briefly: BSK_CASM3C_IL8: BioMAP Diversity Plus: CASM3C Assay for Interleukin-8 (IL8) Biomarker Activity (AID 2283042).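 Note: IL-8 protein level quantified by ELISA.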 The settings on record: primary human coronary artery smooth muscle cells; actives raise or lower the signal.

On to `CCCCCCCCOC(=O)CCCCCCCCC(=O)OCCCCCCCC`, for which the result in experiment [1], in experiment [2], in experiment [3], in [4], in experiment [5] and in experiment [6] was inactive. The result in experiment [7], in experiment [8], in [9] and in [10] was inactive.

Regarding `CC(=O)NC1(c2cccc(F)c2)CCN(CC[C@@]2(c3ccc(Cl)c(Cl)c3)CN(c3ccccc3)C(=O)CO2)CC1`, the AC50 in experiment [1] was 27.8 µM (active); in experiment [2], 26 µM (active); in experiment [3] it was 26.9 µM (active); in experiment [5] it was 16.6 µM (active); in experiment [6], 16.6 µM (active); in experiment [7], 16.6 µM (active). The AC50 was 8.45 µM (active) in [8] and 16.6 µM (active) in [9]. The outcome in [4] and in experiment [10] was inactive.

Turning to `CCCOc1sc(C(=O)N2CCC(c3cc(CN)ccc3F)CC2)c(C)c1Br`, the AC50 was 8.01 µM (active) in experiment [1]; 9.51 µM (active) in experiment [2]; 10.2 µM (active) in experiment [3]; 6.71 µM (active) in [4]; 9.91 µM (active) in [5]; 5.88 µM (active) in experiment [6]. The AC50 was 7.36 µM (active) in [7], 27.4 µM (active) in experiment [8], 5.19 µM (active) in experiment [9] and 15.4 µM (active) in [10].

As to `CCCCCCCCCCCCCCCS(=O)(=O)Oc1ccccc1`, the outcome in experiment [1], in experiment [2], in experiment [3], in experiment [4], in experiment [5] and in experiment [6] was inactive. In addition, the outcome in [7], in [8], in experiment [9] and in experiment [10] was inactive.

Take `CCc1ccc(CCOc2ccc(CC3SC(=O)NC3=O)cc2)nc1` (stereo not drawn): the outcome in [1], in experiment [2], in experiment [3], in experiment [4], in experiment [5] and in experiment [6] was inactive. The result in [7], in [8], in [9] and in [10] was inactive.

In the case of `Cc1cc(CCN2CCN(c3nsc4ccccc34)CC2)cc2c1NC(=O)CC2(C)C`, the AC50 in experiment [1] was 22.3 µM (active); in experiment [2] it was 30.4 µM (active); in experiment [3] it was 34.4 µM (active); in [4] it was 27.2 µM (active); in [5], 32.6 µM (active); in experiment [6], 31.3 µM (active). Besides, the results for the AC50 in [7], in [9] and in [10] were 31.2 µM (active), 25.8 µM (active) and 35.4 µM (active), respectively.

With `CC(C)(C)c1cccc(C(C)(C)C)c1O`, the result in experiment [1], in [2], in experiment [3], in experiment [4], in experiment [5] and in experiment [6] was inactive. The result in experiment [7], in experiment [8], in [9] and in experiment [10] was inactive.

On to `O=C(O)c1ccccc1C(c1ccc(O)cc1)c1ccc(O)cc1`, for which the result in experiment [1], in [3], in experiment [4], in experiment [6], in experiment [7] and in [8] was inactive. Besides, the result in [9] and in experiment [10] was inactive. Besides, the AC50 in [2] was 31.1 µM (active); in [5], 33.4 µM (active).

As to `CC1=C(/C=C/C(C)=C/C=C/C(C)=C/C(=O)O)C(C)(C)CCC1`, the AC50 was 26.3 µM (active) in experiment [1], 20 µM (active) in [2] and 2.7 µM (active) in experiment [8]. The outcome in experiment [3], in experiment [4], in experiment [5], in [6], in experiment [7] and in experiment [9] was inactive. Besides, in experiment [10], the result was inactive.

With `CCCCCCCCCCCCN1CCCC1=O`, the AC50 is 34.2 µM (active) in experiment [1]; 30.6 µM (active) in experiment [2]; 35.2 µM (active) in experiment [3]; 20 µM (active) in experiment [4]; 31.8 µM (active) in experiment [5]; 35.1 µM (active) in experiment [6]. For the same compound, the values for the AC50 in experiment [7] and in experiment [9] were 32.4 µM (active) and 15.4 µM (active), respectively. Moreover, the result in experiment [8] and in [10] was inactive.

`O=C(O)Cc1cc(I)c(Oc2cc(I)c(O)c(I)c2)c(I)c1`: the AC50 in experiment [1] is 19.5 µM (active); in experiment [2] it was 2.73 µM (active); in experiment [3] it was 9.13 µM (active); in experiment [4] it was 8.3 µM (active); in [5] it was 4.21 µM (active); in experiment [7], 10.4 µM (active). Moreover, the AC50 is 21.7 µM (active) in experiment [8] and 4.84 µM (active) in experiment [9]. For the same compound, the result in experiment [10] was inactive.

Consider `CC(C)(C)c1cc(C(C)(C)C)c(O)c(C(C)(C)C)c1`, for which the result in [1], in experiment [2], in experiment [3], in experiment [4], in [5] and in experiment [7] was inactive. In addition, the outcome in experiment [8], in experiment [9] and in experiment [10] was inactive. Also, the AC50 in experiment [6] was 5.06 µM (active).

With `CN1CCC[C@H]1c1cccnc1`, the outcome in experiment [1], in experiment [2], in experiment [3], in [4], in experiment [5] and in [6] was inactive. For the same compound, the outcome in [7], in [8], in experiment [9] and in [10] was inactive.

For `O=[N+]([O-])c1ccc(O)cc1`, the outcome in [1], in experiment [2], in [3], in experiment [4], in experiment [5] and in [6] was inactive. Further, the result in [7], in [8], in [9] and in [10] was inactive.

For the compound `CCCCCCCCCCCCc1ccccc1S(=O)(=O)O`, the result in [1], in experiment [8] and in [10] was inactive. The AC50 in [2] was 6.21 µM (active); in experiment [3], 30.1 µM (active); in experiment [4], 8.96 µM (active); in experiment [5], 8.94 µM (active); in [6] it was 13.9 µM (active); in experiment [7], 14.2 µM (active). In experiment [9], the AC50 is 6.79 µM (active).

In the case of `CC[C@H](c1ccc(O)cc1)[C@@H](CC)c1ccc(O)cc1`, the AC50 in experiment [1] is 30.7 µM (active); in [2], 20.1 µM (active); in experiment [3] it was 34.5 µM (active); in experiment [4], 27.9 µM (active); in experiment [5] it was 22.9 µM (active); in [6], 37.2 µM (active). Besides, the AC50 in experiment [7] was 37.8 µM (active); in experiment [9] it was 27.5 µM (active). For the same compound, the outcome in experiment [8] and in [10] was inactive.

Consider `CCCCC(CC)COC(=O)CCCCC(=O)OCC(CC)CCCC` (stereo not drawn), for which the outcome in [1], in experiment [2], in experiment [3], in experiment [4], in experiment [5] and in [6] was inactive. Besides, the outcome in [7], in experiment [8], in experiment [9] and in experiment [10] was inactive.
